# FECH inh – blocks human mitochondrial ferrochelatase activity | actives 3.3% (n = 20,000) | P22830 | purified FECH, Ni-mesoporphyrin absorbance 550 nm | calls only at 10 µM (by protocol);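 active = enzyme reaction rate more than 3 SD below the solvent-only control wells on the same plate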;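 also: lower slope than DMSO wells means FECH inhibition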
# Target sequence (P22830 whole entry, looked up): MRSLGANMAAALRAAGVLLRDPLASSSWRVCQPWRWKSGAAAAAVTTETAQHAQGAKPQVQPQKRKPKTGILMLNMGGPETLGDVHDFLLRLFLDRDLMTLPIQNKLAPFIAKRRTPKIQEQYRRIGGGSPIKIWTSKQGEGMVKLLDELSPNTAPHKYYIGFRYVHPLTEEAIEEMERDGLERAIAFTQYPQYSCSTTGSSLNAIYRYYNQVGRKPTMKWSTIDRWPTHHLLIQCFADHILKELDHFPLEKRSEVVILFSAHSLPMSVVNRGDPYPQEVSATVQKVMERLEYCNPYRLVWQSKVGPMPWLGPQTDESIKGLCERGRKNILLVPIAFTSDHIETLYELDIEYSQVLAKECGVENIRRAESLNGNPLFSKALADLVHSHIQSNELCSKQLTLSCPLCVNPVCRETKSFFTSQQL
# * hit, by the source's call; i = inactive; + = active, no number. The full list was thinned out, with hits kept by preference.
SMILES,FECH inh
CCc1ccc(NCc2cc(=O)n3[nH]c(NCc4ccc(OC)cc4)nc3n2)cc1,i
Cc1ccc(CNC(=O)C2(C)Cn3nc(C(=O)NCCCN4CCCCC4)cc3C(=O)N2C)cc1 (centres undefined),i
CN(CCC1CCCCO1)C(=O)CCC(=O)NC1CCCC1 (centres undefined),i
CC1CCCCN1Cc1cc(=O)n2[nH]c(-c3ccc(C(C)(C)C)cc3)nc2n1 (centres undefined),i
CC1CCN(c2ccc(NC(=O)CN3C(=O)c4ccccc4S3(=O)=O)cc2Cl)CC1,i
Cc1ccc(N(Cc2nc3nc(C)cc(C)n3n2)C(=O)c2cccc(C)c2)cc1,+
Cc1cccc(C)c1OCCCN(C)C(=O)c1ccc(-n2cnnn2)cc1,i
CN(C)C(=O)c1ccc(-c2ccc(COCCN)cc2)cc1,+
CCNC(=O)[C@@H]1C[C@H](N)CN1Cc1cccc2c1OC(F)(F)O2,i
Cc1cc(C)n2nc(CN(C(=O)C3CCCCC3)c3cccc(Cl)c3)nc2n1,i
O=c1c2c(nc3nc(CNc4ccc(Cl)cc4)[nH]n13)CCC2,+
CCSCC(C)NCc1cc(-c2ccco2)on1 (centres undefined),i
CN1CC2(CCCN(C(=O)c3ccc(N(C)C)c4ccccc34)CC2)OC1=O (centres undefined),i
COc1ccc(C(=O)Nc2nc3n(n2)C(c2ccccc2)C=C(c2ccccc2)N3)cc1OC (centres undefined),+
Cc1ccc(S(=O)(=O)NCc2nc3cccnc3n2CC(C)C)cc1Cl,i
O=C1CN(Cc2cccc(Br)c2)S(=O)(=O)c2ccccc2N1Cc1cccc(F)c1,i
CCOc1ncccc1-c1nccc(OC)n1,i
Cc1nc2ncnn2c(Sc2ccc(NS(=O)(=O)c3ccc(Cl)cc3)cc2)c1C,i
CSc1nnc(CC2CCN(Cc3ccc(NC(C)=O)cc3)CC2)n1C,i
COc1ccc(OCC(=O)Nc2cccc(OCc3cc(=O)n4cc(Cl)ccc4n3)c2)cc1,i
CC1=NOC(C)(C(=O)N2CCC(O)(c3ccc(C)cn3)CC2)C1 (centres undefined),i
COc1ccc(CNc2nc3nc(CNc4cccc(OC)c4)cc(=O)n3[nH]2)cc1,i
Cc1cccc(-c2ncc(-c3nccn3CCCc3nn[nH]n3)cn2)c1,i
CCOc1ccc(Nc2nc(N3CCOCC3)nc3c2cnn3-c2ccccc2)cc1,i
COc1cccc(C(=O)Nc2cc(C)nn2-c2ncnc3c2cnn3-c2ccc(Cl)cc2)c1OC,i
SMILES,FECH inh
Cc1ccccc1-c1nc2nc(CNc3ccccc3)cc(=O)n2[nH]1,+
Cc1cccn2c(CN3CCCOCC3)c(C(=O)N3CCOCC3)nc12,i
O=c1c(Nc2ccccc2F)c(-c2ccc3c(c2)CCCC3)c1=O,+
COc1cc2c(c(OC)c1OC)C(c1ccc3c(c1)nnn3C)CC(=O)N2 (centres undefined),i
Cc1nc([C@@H](N)c2ccccc2Cl)n(-c2ccc(F)cc2)n1,i
Cc1ccc(S(=O)(=O)N2CCC(CC(=O)N3CCN(c4ccccc4)CC3)CC2)cc1,i
Cc1ccc(NC2(C(=O)NCCc3nc(C)cc(C)n3)CCCC2)cc1,i
CCCC(=O)Nc1nc2n(n1)C(c1c(F)cccc1Cl)C=C(c1ccccc1)N2 (centres undefined),+
O=C(CCSc1ccc2c(c1)OCCO2)NCCc1nccs1,i
CCCc1nc2nc[nH]n2c(=O)c1NC(=O)Nc1ccc(Br)cc1,i
Cc1n[nH]c(C)c1CCC(=O)N1CCc2c(nc(-c3ccccc3)[nH]c2=O)C1,i
CCCc1c(C)nc2ncnn2c1Sc1ccc(NC(C)=O)cc1,i
CCN1CCN(C(=O)CN2c3ccc(C(C)C)cc3-c3ccccc3S2(=O)=O)CC1,+
O=C(NC1CCCCC1)c1nc[nH]c1C(=O)N1CCCCCC1,i
O=C1c2cccnc2CN1C(CCn1cncn1)c1ccccc1 (centres undefined),i
Cc1ccc(CN2c3ccccc3-c3nc(SCC(=O)Nc4ccc(C)c(Cl)c4)ncc3S2(=O)=O)cc1,i
Cc1cc(C)cc(-n2c(CN3CCN(S(=O)(=O)c4ccc(C)cc4C)CC3)nc3cccnc32)c1,i
CC1CCCN(C(=O)c2[nH]cnc2C(=O)NCc2ccccc2)C1 (centres undefined),i
Cc1cc(C)c(CN2CCN(Cc3ccccc3C)S2(=O)=O)c(C)c1,i
O=c1cc(CNc2cccc(C(F)(F)F)c2)nc2nc(NCc3ccc(Cl)cc3)[nH]n12,i
Cc1ccc(CN2CCCN(CC(=O)NCCc3ccccc3)S2(=O)=O)cc1,i
CCOc1ccc(CCNC(=O)c2cccn2-c2nnc(N3CCCCC3)s2)cc1,i
CC(C)CC(=O)Nc1nc2n(n1)C(c1c(F)cccc1Cl)C=C(c1ccccc1)N2 (centres undefined),+
CCC(CC)n1nc(C)cc1NC(=O)CN1CCOC1=O,i
CCc1cccc(C)c1NC(=O)CSC1=NS(=O)(=O)c2ccccc2N1CC,+
SMILES,FECH inh
CCc1ccc(C2=C(C)C(=O)N(CC(=O)Nc3ccc(C)c(F)c3)S2(=O)=O)cc1,i
O=C(NCc1ccccc1F)c1cccn1-c1nnc(N2CCCCC2)s1,+
COc1ccccc1CCCNC1CCSC1 (centres undefined),i
NS(=O)(=O)c1ccc(CCN2Cc3ncccc3C2=O)cc1,i
CC(C)Nc1cc(N2CCCC(c3ccn[nH]3)C2)ncn1 (centres undefined),i
CC(C)Cn1c(CN2C[C@H](O)[C@@H](N3CCN(C)CC3)C2)nc2ccccc21,i
O=C(Nc1nc2n(n1)C(c1c(F)cccc1Cl)C=C(c1ccccc1)N2)c1ccccc1F (centres undefined),i

# Screening results (PubChem BioAssay)
